High-throughput results (PubChem BioAssay)
Pf growth 48h: Primary qHTS for delayed death inhibitors of the malarial parasite plastid, 48 hour incubation; P. falciparum luciferase growth in erythrocytes, 48 h; AID 504832, 2011; 5.9% of 310,000 active; Potency, µM (titrated, usually from 28.7 µM), for inactives: at the top dose activity change, negative = inhibition, actives largely listed as inhibitors; further: potency means the concentration at half of the fitted maximal effect; on the % scale 0 is the no-effect control and ±100 the full control effect
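Cell-based growth assay: transgenic P. falciparum expressing firefly luciferase, cultured in red cells within RPMI 1640 containing 0.5% w/v Albumax, 24 mM bicarbonate and gentamycin. A drop in luciferase activity indicates inhibition.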
HCV inh: qHTS Assay for Inhibitors of Hepatitis C Virus (HCV); Huh7.5.1 HCVcc-Cre infection, luciferase reporter, 44 h; Potency, µM (highest dose often 41.8 µM), without a hit: top-dose activity change, negative = inhibition, hits mostly inhibitors; 3.4% of 340,000 active; AID 651820, 2012; further: potency means the concentration at half of the fitted maximal effect; on the % scale 0 is the no-effect control and ±100 the full control effect
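Infectious HCVcc-Cre (~0.5 moi) was added to cells just after compound, with cells seeded 4 h earlier at 1,000 per well. Luciferase activity after 44 h culture reported infection; substrate was incubated 15 min at room temperature before reading.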
Pf growth 96h: Primary qHTS for delayed death inhibitors of the malarial parasite plastid, 96 hour incubation; P. falciparum luciferase reporter growth, 96 h; Potency, µM (titrated, usually from 28.7 µM), inactives show at the top dose activity change, negative = inhibition, usual class: inhibitors; 6.9% of 320,000 active; further: potency means the concentration at half of the fitted maximal effect; on the % scale 0 is the no-effect control and ±100 the full control effect
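P. falciparum expressing integrated firefly luciferase, in erythrocytes at 2% hematocrit, 0.05% parasitemia, incubated with compounds 96 h at 37 C, 5% CO2. Growth inhibition read as loss of luminescence; two-generation exposure targets delayed-death apicoplast inhibitors.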
Shiga toxin inh: A qHTS for Small Molecule Inhibitors of Shiga Toxin | Vero cells, Shiga toxin protein synthesis inhibition reporter | inhibition, % at 38.7 µM | 9.2% of 290,000 active; in the data active means inhibition mostly above about 28%, no sharp cut-off; inactive means mostly below about 43%; further: 0% is about no effect
Cycloheximide cs: Cycloheximide Counterscreen for Small Molecule Inhibitors of Shiga Toxin. cell reporter, cycloheximide protein synthesis inhibition counterscreen. 12% of 300,000 active. max response, %. AID 2314, 2010; in the data active means max response mostly above about 13%, no sharp cut-off; inactive means mostly below about 14%; further: read at 38.3 µM for the half of the compounds with a filed dose; 0% is about no effect
HCMV inh: qHTS Assay for inhibitors of the human cytomegalovirus (HCMV); HFF cells, HCMV-luciferase reporter, 72 h; stronger effect = lower value; AID 1259415, 2018; activity change, negative = inhibition, % at 57.5 µM; 4.5% of 410,000 active; in the data active means activity change below about -60%; inconclusive means no clear call, values can overlap the other calls; inactive means above about -39%; further: on the % scale 0 is the no-effect control and ±100 the full control effect
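Inhibition of viral replication was scored as loss of reporter luminescence in HFFs infected with HCMV-luciferase (MOI 1 PFU/cell) for 72 h; compounds tested at 2 doses, normalized to buffer and Salinomycin controls.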
An asterisk follows results filed as active; u = inconclusive; x = no result given. Only some compounds are listed: those with a hit (about 21% of all), similar ones and a draw of the others. Unless noted, the call rests on the fitted dose curve; in most records, active means well fitted inhibition curve with a large enough effect; inconclusive means small, poorly fitted or top-dose-only effect, or another doubt; inactive means no such curve, though single readings can be large or run the other way.

SMILES	Pf growth 48h	HCV inh	Pf growth 96h	Shiga toxin inh	Cycloheximide cs	HCMV inh
CC(C)(C)Nc1nc(Cl)nc(Nc2ccccc2)n1	74.8%	-7.5%	87.6%	87.7*	55.6*	6.8
O=C(Nc1nc(-c2ccncc2)cs1)c1ccc(F)cc1	0.0%	-4.7%	26.2%	-6.5	5.7	-10.5
CS(=O)(=O)NCCc1csc2nc(-c3ccccc3)nn12	x	x	x	x	x	-37.2
CCC1(CC)NC(=O)N(CC(=O)OC(C)C(=O)Nc2ccccc2OC)C1=O (stereo not drawn)	-12.0%	7.8%	31.0%	x	x	-20.8
O=S(=O)(c1ccc(Cl)cc1Cl)n1ccnc1	x	x	x	x	x	2.2
Cc1ccc(S(=O)(=O)N(C)C)cc1NC(=O)c1ccc2ccccc2n1	0.0%	u	u	37.5	37.0*	-18.1
CCOC(=O)c1ccc(NC(=O)c2ccc(CN3CCc4ccccc4C3)cc2)cc1	u	1.41µM*	60.5%	40.3	-3.2	-32.7
Cc1ccc(O)c(-c2cc(-c3ccccc3F)[nH]n2)c1	u	u	x	104.0*	35.2*	138.6
COc1ccc(C(C)=NOC(=O)c2c(-c3ccccc3Cl)noc2C)cc1CN1CCOCC1	x	x	x	x	x	-60.2*
CCCCn1c(SCC(=O)NC2CC(C)(C)NC(C)(C)C2)nc2cc(S(N)(=O)=O)ccc21	-0.7%	4.0%	31.5%	-3.1	-2.8	8.7
Cc1ccc(-c2cc(-c3ccccc3C)[nH]n2)c(O)c1	-23.7%	u	-98.5%	42.2*	39.8*	149.6
Cc1cc(N2CCN(C(=O)c3[nH]c(C(F)(F)F)nc3-c3ccccc3)CC2)c2ccccc2n1	x	x	x	x	x	-29.1
Cc1ccc(C(=O)Nc2cccc(-c3cn4ccccc4n3)c2)cc1	45.9%	-18.9%	13.1µM*	81.3*	41.3*	41.9
CC(C)c1cccc(-c2nc3c(Nc4ccccc4)nccc3[nH]2)c1	x	x	x	x	x	-17.3
CCOC(=O)/C(C#N)=C/c1c(N2CCN(Cc3ccc4c(c3)OCO4)CC2)nc2c(C)cccn2c1=O	3.7µM*	u	u	-6.9	-3.5	-4.1
COc1ccc(/C=C2\SC(N3CCCCC3)=NC2=O)cc1OC	x	-10.4%	20.4%	33.7	9.4	-34.1
CC(Nc1cc(N2CCCC2)ccc1[N+](=O)[O-])c1ccccc1 (stereo not drawn)	13.1µM*	u	u	29.7	-3.4	-10.1
O=C(Cn1cnc2ccccc2c1=O)c1ccc2ccccc2c1	71.3%	-29.5%	28.8%	68.4*	56.4*	61.7
COc1cc(/C=N/NC(=O)C(=O)/C=C2\NC3(CCCC3)Cc3ccccc32)ccc1O	u	u	u	-6.9	-3.3	6.5
O=C(c1cc(C2CC2)nn1-c1ccccc1)N1CCN(S(=O)(=O)c2ccc(F)cc2)CC1	x	x	x	x	x	-8.2
O=C(NCC1CCN(S(=O)(=O)c2ccccc2)CC1)Nc1ccccc1	u	11.3%	u	7.3	1.3	21.4
Brc1ccc(CSc2nnc(-c3cccnc3)o2)cc1	48.1%	0.2%	-11.2%	6.8	-2.1	-68.3*
C[C@@H]1CN([C@H](C)CO)C(=O)CCCn2cc(nn2)CO[C@H]1CN(C)C(=O)C1CCCCC1	x	x	x	x	x	6.4
CC(=O)N1CCc2nc3sc(C(=O)Nc4ccc(Cl)cc4F)c(N)c3c(C(F)(F)F)c2C1	x	x	x	x	x	13.8
CCCC(C)(C)C(=O)N1CCC1(C)C(=O)Nc1ccc2c(c1)OCCO2 (stereo not drawn)	x	x	x	x	x	-65.7*
